# From PubChem
# Shown is part of a subset that was picked to be rich in hits.
# NOMO-1 viab = NOMO-1 AML cell viability reduction, primary screen, STK33 inhibitor project, CellTiter-Glo luminescence. NOMO-1 AML viability, 72 h. inhibition, % (test concentration not listed). actives 7.5% (n = 37,000); in the data active = inhibition above about 80%; inconclusive = no clear call, values can overlap the other calls
# STK33 kin inh = STK33 kinase inhibitors, primary screen, biochemical, luminescence, ADP-Glo, MBP substrate; inhibition, % at 12.5 µM; actives 0.44% (n = 27,000); in the data active = inhibition above about 20%; inconclusive = no clear call, values can overlap the other calls
# Target sequence (Q9BYT3 whole entry, looked up): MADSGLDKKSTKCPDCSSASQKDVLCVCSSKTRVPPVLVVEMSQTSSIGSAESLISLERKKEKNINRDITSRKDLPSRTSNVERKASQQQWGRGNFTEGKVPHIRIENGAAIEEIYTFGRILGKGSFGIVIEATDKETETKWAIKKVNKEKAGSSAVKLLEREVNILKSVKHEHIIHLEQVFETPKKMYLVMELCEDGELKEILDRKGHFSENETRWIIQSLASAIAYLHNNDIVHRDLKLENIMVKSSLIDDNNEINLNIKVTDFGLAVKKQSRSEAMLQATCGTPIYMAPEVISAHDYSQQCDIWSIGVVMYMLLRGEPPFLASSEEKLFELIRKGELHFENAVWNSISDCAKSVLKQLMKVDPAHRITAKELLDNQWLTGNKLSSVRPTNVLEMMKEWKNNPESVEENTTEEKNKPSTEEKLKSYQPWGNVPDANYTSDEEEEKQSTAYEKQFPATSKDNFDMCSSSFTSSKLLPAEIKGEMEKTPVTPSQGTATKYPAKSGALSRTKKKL
# PD-1 reversal = activators reversing PD-1 mediated T-cell inhibition, primary screen, luminescence, primary human CD4 T cells, PD-L1 beads | 29,000 tested, under 10 active | CellTiter-Glo 96 h | AID 2316, 2010 | activation, % (no concentration beside the values); call rule not given here;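 also: 0% = median vehicle wells and 100% = positive control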
# Active calls of the source: *; ? = inconclusive; . = no result given.
SMILES,NOMO-1 viab,STK33 kin inh,PD-1 reversal
C[C@H](CO)N1C[C@H](C)[C@H](CN(C)Cc2ccccc2)Oc2ccc(NC(=O)Cc3cn(C)c4ccccc34)cc2C1=O,11.8,2.6,-0.4
COc1cccc(N(CC(=O)Nc2c(C)cc(C)cc2C)S(C)(=O)=O)c1,-13.4,2.4,.
COc1ccc(NC(=O)Nc2cccc3c2O[C@H](CN(C)Cc2ccc(C(F)(F)F)cc2)[C@@H](C)CN([C@H](C)CO)C3=O)cc1,106.2*,.,-1.8
COc1ccc(CN(C)C[C@@H]2Oc3c(NC(=O)Nc4ccccc4)cccc3C(=O)N([C@@H](C)CO)C[C@H]2C)cc1,100.2*,.,.
Cc1nc(N)nc(CSc2ccccc2)n1,27.1,-3.9,-10.6
C[C@@H]1CN([C@H](C)CO)C(=O)c2cc(NC(=O)Nc3ccccc3)ccc2O[C@H]1CN(C)Cc1ccc(-c2ccccc2)cc1,116.2*,1.0,-12.0
CN(C)c1ccc(/C=C2/C(=O)Nc3ccccc32)cc1,40.1,33.7*,-0.1
O=C(CSc1nnc(-c2cccc(Br)c2)n1-c1ccccc1)Nc1ccc(Cl)cc1,-4.0,-4.0,0.8
Cc1cc(C)c(S(=O)(=O)NCC(=O)Nc2ccc(F)c(Cl)c2)c(C)c1,73.9,-2.9,-3.9
CC(C)=CCc1cc2c(cc1O)O[C@H]1c3ccc(O)c(O)c3OC[C@@H]21,104.7*,-5.1,-2.2
Cc1ccc(S(=O)(=O)Nc2ccc3c(c2)C(=O)N([C@H](C)CO)C[C@@H](C)[C@@H](CN(C)Cc2ccc(-c4ccccc4)cc2)O3)cc1,121.6*,.,-2.3
C[C@@H]1CN([C@H](C)CO)C(=O)c2cc(NC(=O)Nc3ccc(F)cc3)ccc2O[C@@H]1CN(C)Cc1ccc(-c2ccccc2)cc1,92.1*,.,.
C[C@@H]1CN([C@@H](C)CO)C(=O)c2cccc(NC(=O)Nc3ccc(C(F)(F)F)cc3)c2O[C@@H]1CN(C)C(=O)Nc1ccccc1,111.7*,.,0.0
O=C(CSc1nnc(-c2ccccc2Cl)n1-c1ccccc1)N1CCc2ccccc21,-3.0,-1.7,.
C[C@H]1CN([C@@H](C)CO)C(=O)Cc2cc(NC(=O)Nc3ccc4c(c3)OCO4)ccc2O[C@@H]1CN(C)Cc1ccc(C(=O)Nc2ccccc2N)cc1,-9.0,.,-0.2
COc1ccccc1C(=O)NCCCn1cc(Br)c(C)n1,-6.1,-1.7,0.9
C=C1C(=O)O[C@H]2C1CC[C@@](C)(O)[C@@H]1C[C@H](O)C(=C)[C@@H]12 (stereo partly specified),.,-7.2,.
C[C@@H]1CN([C@@H](C)CO)C(=O)Cc2cc(NC(=O)CCCCCC(=O)Nc3ccccc3N)ccc2O[C@@H]1CN(C)Cc1ccc(Oc2ccccc2)cc1,139.6*,.,-0.9
COC(=O)c1cc(NC(=S)NCc2cccnc2)cc(C(=O)OC)c1,106.4*,0.5,-1.3
CC(=O)O[C@H]1[C@H](Oc2ccccc2COC(=O)C2(O)C=CCCC2=O)O[C@H](CO)[C@@H](O)[C@@H]1O (stereo partly specified),26.1,1.8,-2.1
c1cncc(C2OCC3(CO2)COC(c2cccnc2)OC3)c1 (stereo unspecified),-25.3,.,-0.1
OC(c1cc(C(F)(F)F)nc2c(C(F)(F)F)cccc12)C1CCCCN1 (stereo unspecified),129.3*,-1.5,-7.4
CSc1sc(C(=O)Sc2ccccc2)cc1S(=O)(=O)C(C)C,106.4*,.,1.1
COc1ccc(CN(C)C[C@@H]2Oc3ccc(NS(=O)(=O)c4cccs4)cc3CC(=O)N([C@H](C)CO)C[C@H]2C)cc1,16.3,-0.7,.
CC(=O)O[C@H]1[C@H](Oc2ccccc2COC(=O)C2(O)C=CCCC2=O)O[C@H](COC(=O)C2(O)C=CCCC2=O)[C@@H](O)[C@@H]1O (stereo partly specified),.,-8.3,.
SMILES,NOMO-1 viab,STK33 kin inh,PD-1 reversal
C[C@H](CO)N1C[C@H](C)[C@@H](CN(C)CC2CCCCC2)Oc2c(NC(=O)c3ccc(-c4nccs4)cc3)cccc2C1=O,103.8*,.,-3.2
CC1(C)NC(=S)N(c2ccccc2)N1,30.6,.,-0.5
CN(C)/C=C/C(=O)c1ccsc1,48.5,.,-2.4
COc1ccc(NC(=O)Nc2cccc3c2O[C@H](CN(C)Cc2ccc(C(=O)Nc4ccccc4N)cc2)[C@@H](C)CN([C@H](C)CO)C3=O)cc1,128.3*,.,-3.8
Cc1cccnc1NC(=O)COc1ccc(Cl)cc1Cl,43.1,2.8,.
C/C=C/C#CC#C[C@@H](O[C@@H]1O[C@H](CO)[C@@H](O)[C@H](O)[C@H]1O)[C@H](O)/C=C/CCCO,-2.7,-1.8,-0.1
O=C(C1CC1(c1ccccc1)c1ccccc1)N1CCCCC1 (stereo unspecified),22.4,.,-1.1
O=C1CC(Sc2nnc(-c3ccccc3O)o2)C(=O)N1c1ccccc1 (stereo unspecified),122.3*,-9.3,-14.1
O=C(O)CCCC(=O)Nc1ccc(O)cc1,31.1,0.1,0.8
CC(C(=O)NC1CCCCC1)N(c1ccc(Cl)cc1)S(C)(=O)=O (stereo unspecified),5.6,-2.0,.
c1ccc(SCCN2CCN(CCSc3ccccc3)CC2)cc1,29.8,.,-0.3
COc1cc(O)c(C(=O)CCc2ccccc2)c(O)c1Cc1ccccc1O,?,-1.1,-0.4
CCN(CC)C(=S)Oc1ccccc1C(=O)Nc1ccc(Cl)c(Cl)c1,13.6,.,2.0
Cc1c(Cl)cccc1NC(=O)COc1ccc(C(=O)Nc2cccc(C(F)(F)F)c2)cc1,49.3,-0.9,-1.5
O=C(O[C@H]1[C@H](Oc2ccccc2COC(=O)C2(O)C=CCCC2=O)O[C@H](CO)[C@@H](O)[C@@H]1O)c1ccccc1 (stereo partly specified),120.6*,-1.2,-4.1
CC(=O)Nc1sc2c(c1SC#N)CCCC2,72.3,.,-7.7
CC(C)CNc1nc(SCC(N)=O)nc(N2CCOCC2)n1,-8.7,-0.9,.
C[C@@H]1CN([C@@H](C)CO)C(=O)c2cccc(NC(=O)CCCCCC(=O)Nc3ccccc3N)c2O[C@@H]1CN(C)Cc1ccc(Cl)c(Cl)c1,126.3*,.,-0.3
